Potency and max activation data for nine compounds are collected here from PubChem BioAssay (Tox21).

Values without a mark were called inactive. Results filed as inconclusive are left out. The source made the active and inactive calls. Calls follow the shape of the dose curve; as a rule, active = well fitted curve in the direction sought with a large enough effect in the repeat runs; inconclusive = weak or mixed curves; inactive = no such curve, though single readings can be large; an effect the other way counts as inactive or inconclusive.

Assay [1] can be described thus: Human pregnane X receptor (PXR) small molecule agonists, qHTS cell viability counter screen (AID 1346977). Also: nearly all actives have a fitted effect of over 50% in size. Also: potency is read from the fitted curve at half-maximal effect. The essentials: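 Fluorescence read-out (CellTiter-Fluor) of viability in PXR-Luc HepG2 cells, multiplexed with the luciferase agonist read. Compounds in DMSO added after 5hr plating; 24hr total exposure at 37C, 5% CO2.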
Background: Quantitative high-throughput screening tests each substance at several concentrations.

Assay [2] in a line: Caspase-3/7 induction in HepG2 cells by small molecules, qHTS assay (AID 1346978). Also: nearly all actives have a fitted effect of over 15% in size. The essentials: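 Wild-type HepG2 cells, 2,000/well, settled 5 hr at 37 C and 5% CO2, then compound-treated for 17 hr; caspase-3/7 activity read by luminescent Caspase-Glo 3/7 after 30 min at room temperature.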
Assay [3] can be described thus: Caspase-3/7 induction in CHO-K1 cells by small molecules, qHTS cell viability counter screen (AID 1346979). Also: nearly all actives have a fitted effect of over 35% in size. Also: potency is read from the fitted curve at half-maximal effect. In short, it runs like this: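 CHO-K1 wt, 1,500 cells/well; 5hr pre-incubation 37C/5% CO2; compound pin transfer (DMSO); 16hr exposure; CellTiter-Fluor added, 1hr, fluorescence read.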
The nature of assay [4]: Caspase-3/7 induction in CHO-K1 cells by small molecules, qHTS assay (AID 1346980). Also: nearly all actives have a fitted effect of over 15% in size. The essentials:
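Wild-type CHO-K1 cells exposed to compounds for 17hr at 37 C, 5% CO2. Caspase-3/7 activity then measured by Caspase-Glo 3/7 luminescence after 30min at room temperature.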

The target in assay [5] is Nuclear receptor subfamily 1 group I member 2 (Homo sapiens) (UniProt O75469). The experiment in a line: Human pregnane X receptor (PXR) small molecule agonists, qHTS assay (AID 1346982). Also: nearly all actives have a fitted effect of over 35% in size. Also: potency is read from the fitted curve at half-maximal effect. In short, it runs like this:
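Luciferase signal from ONE-Glo (30 min, room temperature) measured activation of hPXR-driven CYP3A4 reporter expression in PXR-Luc HepG2 cells treated with compounds for 24 hr at 37 C.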

The target in assay [6] is Nuclear receptor subfamily 1 group I member 2 (Rattus norvegicus) (UniProt Q9R1A7). The assay can be described thus: Rat pregnane X receptor (rPXR) activation by small molecules, qHTS assay (AID 1346983). Also: nearly all actives have a fitted effect of over 20% in size. The conditions noted are these: rPXR luciferase reporter cells, One-Glo luminescence, 24 h; max activation: hits give high values. In short, it runs like this:
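Cell-based rPXR activation assay: rPXR cells, 2,000 per well, rested 5hr at 37 C, then exposed to compounds in DMSO for 24 hr at 37 C. Luciferase activity read by One-Glo luminescence after 30 min at room temperature.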

Assay [7] has as its target Nuclear receptor subfamily 1 group I member 2 (Homo sapiens) (UniProt O75469). The experiment in a line: CYP3A4 induction through human pregnane X receptor (PXR) by small molecules, qHTS assay (AID 1346984). Also: nearly all actives have a fitted effect of over 40% in size. The essentials:
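Luminescence readout: luciferase signal after One-Glo (30 min, room temperature), following 3 h at 37C with 3uM final Luciferin-IPA P450 substrate. Cells were DPX-2 (HepG2, PXR/CYP3A4-luc co-transfected) dosed for 24 h.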

The target is the same in assay [8]. The experiment in a line: Human pregnane X receptor (PXR) activation by small molecules, qHTS assay (AID 1346985). Also: nearly all actives have a fitted effect of over 40% in size. The essentials: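 DPX-2 cells (HepG2 co-transfected with a PXR response element and a CYP3A4-promoter luciferase construct) were seeded at 2,000 per well, rested 5 hr at 37C, then exposed to DMSO-dissolved compounds for 24 hr. Activation was read as luciferase luminescence.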

Assay [9] concerns the target Cytochrome P450 2C19 (Homo sapiens) (UniProt P33261). The assay can be described thus: Cytochrome P450 Family 2 Subfamily C Member 19 (CYP2C19) small molecule antagonists: luciferase reporter qHTS assay (AID 1671197). Also: nearly all actives have a fitted effect of over 65% in size. Also: potency is read from the fitted curve at half-maximal effect. The essentials: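 First, compounds are pinned into enzyme-substrate mix and held 10 min at room temperature. Second, NADPH regeneration solution is added and plates incubate 1 h at 37C. Third, detection reagent is added and luminescence read after 20 min.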
On the technique in general: In a reporter assay the amount or activity of a reporter protein is the signal.

The target in assay [10] is Cytochrome P450 2C9 (Homo sapiens) (UniProt P11712). The assay can be described thus: Cytochrome P450 Family 2 Subfamily C Member 9 (CYP2C9) small molecule antagonists: luciferase reporter qHTS assay (AID 1671198). Also: nearly all actives have a fitted effect of over 50% in size. Also: potency is read from the fitted curve at half-maximal effect. In short, it runs like this:
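P450-Glo proluciferin substrate with CYP2C9 enzyme; 10 min RT preincubation, then NADPH regeneration 1 h at 37C; luciferin detection reagent 20 min RT, luminescence in relative luminescence units.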

The target in assay [11] is Cytochrome P450 1A2 (Homo sapiens) (UniProt P05177). The experiment in a line: Cytochrome P450 Family 1 Subfamily A Member 2 (CYP1A2) small molecule antagonists: luciferase reporter qHTS assay (AID 1671199). Also: nearly all actives have a fitted effect of over 50% in size. Also: potency is read from the fitted curve at half-maximal effect. The essentials: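 P450-Glo CYP1A2, 1536-well qHTS: enzyme/proluciferin substrate + cpd (DMSO), 10 min RT; NADPH regen, 1 h RT; detection reagent, 20 min; luminescence, RLU.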

In assay [12] the target is Voltage-gated inwardly rectifying potassium channel KCNH2 (Homo sapiens) (UniProt Q12809). The assay can be described thus: Human Ether-a-go-go-Related Gene (hERG) channel small molecule antagonists: fluorescence cell-based qHTS assay (AID 1671200).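 Also: hERG-expressing U2OS cells given a thallium stimulus after FluxOR II dye loading; series mostly up to about 77 µM; nearly all actives have a fitted effect of over 50% in size.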 The essentials:
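Read-out: thallium influx as a surrogate for potassium, tracked as fluorescence (480 nm ex/540 nm em) every second for 2 min after Stimulus Buffer addition in dye-loaded hERG-U2OS cells.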
(The hERG channel carries a current that helps repolarise heart muscle cells.)

Assay [13] has as its target Cytochrome P450 3A4 (Homo sapiens) (UniProt P08684). The assay can be described thus: Cytochrome P450 Family 3 Subfamily A Member 4 (CYP3A4) small molecule antagonists: luciferase reporter qHTS assay (AID 1671201). Also: nearly all actives have a fitted effect of over 50% in size. Also: potency is read from the fitted curve at half-maximal effect. The essentials: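 Luminescent readout (RLU) proportional to CYP3A4 activity, from luciferin generated off a proluciferin substrate. Enzyme–substrate mix plus compound 10 min at room temp, NADPH regeneration 1 h, detection reagent 20 min.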

For assay [14], the target named is Cytochrome P450 2D6 (Homo sapiens) (UniProt P10635). The experiment in a line: Cytochrome P450 Family 2 Subfamily D Member 6 (CYP2D6) small molecule antagonists: luciferase reporter qHTS assay (AID 1671196). Also: nearly all actives have a fitted effect of over 50% in size. Also: potency is read from the fitted curve at half-maximal effect. In short, it runs like this: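 Read-out is luminescence from luciferin formed by CYP2D6 turnover of a proluciferin substrate, recorded as relative luminescence units. Reactions ran 1 h at room temperature after NADPH regeneration solution was added.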
% is scaled to controls: 0 for no effect and ±100 for the full control effect.

Cytochrome P450 2C19 (Homo sapiens), sequence (P33261 whole entry, looked up): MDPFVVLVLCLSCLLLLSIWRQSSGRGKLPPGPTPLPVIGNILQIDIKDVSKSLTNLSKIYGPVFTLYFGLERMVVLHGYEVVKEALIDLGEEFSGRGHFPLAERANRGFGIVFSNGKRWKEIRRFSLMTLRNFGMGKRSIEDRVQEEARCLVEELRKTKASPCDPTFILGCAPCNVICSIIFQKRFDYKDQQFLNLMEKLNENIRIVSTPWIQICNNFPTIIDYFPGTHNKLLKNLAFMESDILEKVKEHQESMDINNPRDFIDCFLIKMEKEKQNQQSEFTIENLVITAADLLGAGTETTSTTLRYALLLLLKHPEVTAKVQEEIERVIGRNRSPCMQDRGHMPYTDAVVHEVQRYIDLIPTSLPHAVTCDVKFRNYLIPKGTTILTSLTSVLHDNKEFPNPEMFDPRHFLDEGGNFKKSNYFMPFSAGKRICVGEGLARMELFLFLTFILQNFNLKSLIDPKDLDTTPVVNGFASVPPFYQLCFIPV
Cytochrome P450 2C9 (Homo sapiens), sequence (P11712 whole entry, looked up): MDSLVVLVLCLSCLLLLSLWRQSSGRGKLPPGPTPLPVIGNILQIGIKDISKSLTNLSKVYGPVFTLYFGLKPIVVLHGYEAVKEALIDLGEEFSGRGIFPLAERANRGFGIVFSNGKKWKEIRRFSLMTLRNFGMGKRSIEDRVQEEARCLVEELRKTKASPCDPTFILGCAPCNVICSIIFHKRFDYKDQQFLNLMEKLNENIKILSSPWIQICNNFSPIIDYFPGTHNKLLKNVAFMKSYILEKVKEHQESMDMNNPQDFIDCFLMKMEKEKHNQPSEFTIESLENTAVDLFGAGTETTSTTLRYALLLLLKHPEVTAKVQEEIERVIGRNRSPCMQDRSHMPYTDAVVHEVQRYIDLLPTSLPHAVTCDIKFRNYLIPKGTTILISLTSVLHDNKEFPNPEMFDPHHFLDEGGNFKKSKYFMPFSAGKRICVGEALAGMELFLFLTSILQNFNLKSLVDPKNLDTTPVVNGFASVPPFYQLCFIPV
Nuclear receptor subfamily 1 group I member 2 (Homo sapiens), sequence (O75469 whole entry, looked up): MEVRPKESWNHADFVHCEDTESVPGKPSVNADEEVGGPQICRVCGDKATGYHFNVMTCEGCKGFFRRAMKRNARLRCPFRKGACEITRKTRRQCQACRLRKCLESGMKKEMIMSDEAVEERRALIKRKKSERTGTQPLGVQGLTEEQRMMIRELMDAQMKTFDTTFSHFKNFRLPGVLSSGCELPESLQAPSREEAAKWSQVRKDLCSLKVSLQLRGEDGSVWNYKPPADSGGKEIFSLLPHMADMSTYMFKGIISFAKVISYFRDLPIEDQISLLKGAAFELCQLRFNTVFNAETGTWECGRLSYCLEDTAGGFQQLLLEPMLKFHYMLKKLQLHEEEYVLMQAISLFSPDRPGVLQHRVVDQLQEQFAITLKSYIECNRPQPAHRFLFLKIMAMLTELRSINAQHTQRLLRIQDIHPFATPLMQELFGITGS
Cytochrome P450 3A4 (Homo sapiens), sequence (P08684 whole entry, looked up): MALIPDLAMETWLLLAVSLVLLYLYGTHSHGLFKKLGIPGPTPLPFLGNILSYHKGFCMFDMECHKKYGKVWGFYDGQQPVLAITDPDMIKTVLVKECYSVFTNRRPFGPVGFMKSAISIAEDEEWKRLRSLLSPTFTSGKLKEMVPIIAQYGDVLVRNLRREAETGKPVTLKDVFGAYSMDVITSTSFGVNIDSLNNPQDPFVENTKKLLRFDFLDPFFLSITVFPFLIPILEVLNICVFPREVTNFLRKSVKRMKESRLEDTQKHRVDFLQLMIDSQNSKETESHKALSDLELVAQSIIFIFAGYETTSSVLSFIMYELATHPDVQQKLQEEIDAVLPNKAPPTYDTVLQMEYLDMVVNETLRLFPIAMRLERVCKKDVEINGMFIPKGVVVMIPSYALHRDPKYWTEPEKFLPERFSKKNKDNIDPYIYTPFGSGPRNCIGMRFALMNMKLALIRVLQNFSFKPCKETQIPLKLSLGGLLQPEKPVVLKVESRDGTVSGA
Voltage-gated inwardly rectifying potassium channel KCNH2 (Homo sapiens), sequence (Q12809 whole entry, looked up): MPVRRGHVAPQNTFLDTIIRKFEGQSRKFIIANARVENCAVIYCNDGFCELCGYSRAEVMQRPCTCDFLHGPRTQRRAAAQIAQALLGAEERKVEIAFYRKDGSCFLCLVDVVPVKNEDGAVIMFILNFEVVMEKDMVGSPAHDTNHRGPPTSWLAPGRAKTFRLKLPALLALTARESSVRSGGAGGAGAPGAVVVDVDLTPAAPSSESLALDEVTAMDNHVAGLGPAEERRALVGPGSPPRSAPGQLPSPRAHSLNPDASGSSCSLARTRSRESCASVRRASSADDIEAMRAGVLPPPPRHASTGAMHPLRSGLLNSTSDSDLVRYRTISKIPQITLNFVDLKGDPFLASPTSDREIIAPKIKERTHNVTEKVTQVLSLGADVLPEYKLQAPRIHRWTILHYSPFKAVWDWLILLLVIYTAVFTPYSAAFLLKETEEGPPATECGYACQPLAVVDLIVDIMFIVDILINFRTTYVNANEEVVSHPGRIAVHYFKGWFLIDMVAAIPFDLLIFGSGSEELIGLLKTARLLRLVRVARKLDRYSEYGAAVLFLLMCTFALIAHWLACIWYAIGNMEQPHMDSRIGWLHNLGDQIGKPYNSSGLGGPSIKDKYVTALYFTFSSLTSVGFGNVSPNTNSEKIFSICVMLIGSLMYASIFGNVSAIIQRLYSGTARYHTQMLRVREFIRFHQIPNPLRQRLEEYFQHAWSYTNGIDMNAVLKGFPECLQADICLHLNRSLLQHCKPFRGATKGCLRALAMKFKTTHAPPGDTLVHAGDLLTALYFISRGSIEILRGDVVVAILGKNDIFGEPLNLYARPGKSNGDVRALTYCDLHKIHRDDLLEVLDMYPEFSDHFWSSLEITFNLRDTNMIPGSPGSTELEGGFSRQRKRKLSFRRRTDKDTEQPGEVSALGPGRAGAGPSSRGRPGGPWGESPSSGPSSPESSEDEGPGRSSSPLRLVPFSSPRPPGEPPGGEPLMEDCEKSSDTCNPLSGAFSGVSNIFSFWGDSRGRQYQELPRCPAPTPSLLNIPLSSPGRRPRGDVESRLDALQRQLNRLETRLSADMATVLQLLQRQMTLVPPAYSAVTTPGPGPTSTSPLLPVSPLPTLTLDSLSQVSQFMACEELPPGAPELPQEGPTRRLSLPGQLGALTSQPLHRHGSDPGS
Cytochrome P450 2D6 (Homo sapiens), sequence (P10635 whole entry, looked up): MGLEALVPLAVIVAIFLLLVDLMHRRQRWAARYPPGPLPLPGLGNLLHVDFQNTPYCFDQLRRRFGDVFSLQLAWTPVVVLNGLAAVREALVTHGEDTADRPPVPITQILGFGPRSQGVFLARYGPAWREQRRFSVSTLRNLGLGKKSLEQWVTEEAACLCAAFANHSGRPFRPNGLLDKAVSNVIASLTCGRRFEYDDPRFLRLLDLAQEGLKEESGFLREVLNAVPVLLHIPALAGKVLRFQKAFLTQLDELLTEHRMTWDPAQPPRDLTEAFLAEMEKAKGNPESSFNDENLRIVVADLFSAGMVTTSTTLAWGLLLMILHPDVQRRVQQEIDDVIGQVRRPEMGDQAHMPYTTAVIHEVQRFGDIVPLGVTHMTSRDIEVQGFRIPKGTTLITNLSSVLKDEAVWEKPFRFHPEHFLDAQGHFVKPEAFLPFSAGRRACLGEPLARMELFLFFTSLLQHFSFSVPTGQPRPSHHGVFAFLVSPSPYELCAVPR
Cytochrome P450 1A2 (Homo sapiens), sequence (P05177 whole entry, looked up): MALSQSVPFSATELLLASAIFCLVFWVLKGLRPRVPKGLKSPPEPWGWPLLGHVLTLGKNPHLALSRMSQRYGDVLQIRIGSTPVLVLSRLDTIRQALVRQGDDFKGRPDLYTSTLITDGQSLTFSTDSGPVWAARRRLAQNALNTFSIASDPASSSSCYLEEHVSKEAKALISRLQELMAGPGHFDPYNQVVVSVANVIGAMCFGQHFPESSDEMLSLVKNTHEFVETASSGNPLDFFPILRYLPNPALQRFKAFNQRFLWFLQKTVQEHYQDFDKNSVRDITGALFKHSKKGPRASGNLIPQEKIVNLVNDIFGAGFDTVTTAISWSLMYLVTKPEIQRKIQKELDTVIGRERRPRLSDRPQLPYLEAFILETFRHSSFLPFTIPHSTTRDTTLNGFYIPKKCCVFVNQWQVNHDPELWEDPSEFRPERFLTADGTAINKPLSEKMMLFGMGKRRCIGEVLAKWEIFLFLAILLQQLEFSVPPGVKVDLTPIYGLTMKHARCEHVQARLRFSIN
Nuclear receptor subfamily 1 group I member 2 (Rattus norvegicus), sequence (Q9R1A7 whole entry, looked up): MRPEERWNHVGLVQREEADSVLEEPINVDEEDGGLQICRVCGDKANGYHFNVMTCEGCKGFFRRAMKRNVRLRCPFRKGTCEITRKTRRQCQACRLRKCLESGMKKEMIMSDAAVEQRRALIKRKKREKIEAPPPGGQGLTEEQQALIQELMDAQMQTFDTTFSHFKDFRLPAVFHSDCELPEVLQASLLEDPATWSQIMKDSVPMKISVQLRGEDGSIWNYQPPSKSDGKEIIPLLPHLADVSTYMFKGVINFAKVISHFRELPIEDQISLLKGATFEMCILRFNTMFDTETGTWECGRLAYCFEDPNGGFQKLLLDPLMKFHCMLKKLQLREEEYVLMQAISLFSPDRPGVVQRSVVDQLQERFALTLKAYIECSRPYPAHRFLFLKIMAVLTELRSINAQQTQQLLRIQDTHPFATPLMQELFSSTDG

Turning to `CC1(c2ccccc2)OC(C(=O)O)=CC1=O` (centres undefined), the Potency entry in assay [1], in [2], in assay [3], in [4], in assay [5] and in assay [7] was “inactive” in each case. Further, the Potency entry in assay [8], in assay [9], in [10], in assay [11], in [12] and in assay [13] was “inactive” each time. Further, the max activation in [6] was -1.39%.

Turning to `O=CC1CC=CCC1` (centres undefined), the Potency result in assay [1], in assay [2], in assay [3], in assay [4], in assay [5] and in assay [9] was “inactive” each time. Further, the Potency result in assay [10] and in assay [12] was “inactive” in each case. The Potency in assay [14] is 55.9 µM (active).

As to `O=C(O)C1(C(=O)O)CCC1.[NH2-].[NH2-].[Pt+2]`, the Potency result in assay [1], in assay [2], in assay [3], in assay [4] and in [13] was “inactive” in each case. The Potency in assay [9] was 21.9 µM (active); in [10], 8.71 µM (active); in [11], 13.8 µM (active).

As to `CCCC(=O)Nc1ccc(O)c(C(C)=O)c1`, the Potency result in assay [1], in [2], in assay [3], in [4], in assay [5] and in [14] was “inactive” throughout. Moreover, the Potency entry in assay [9] and in assay [13] was “inactive” in each case. The Potency in [11] is 9.77 µM (active).

For `CCCCCCCCO[C@@H]1O[C@H](CO)[C@@H](O)[C@H](O)[C@H]1O`, the Potency entry in [1], in assay [2], in assay [3], in [4], in [14] and in [9] was “inactive” throughout. The Potency result in assay [10], in assay [11], in [12] and in [13] was “inactive” in each case.

With `CC/C=C\CCOC(=O)CC`, the Potency result in assay [1], in assay [2], in [3], in assay [4], in [5] and in [14] was “inactive” each time. Also, the Potency entry in assay [10], in assay [11], in assay [12] and in assay [13] was “inactive” each time.

As for `COc1ccc(C(=O)Nc2nc3ccccc3c(NCc3ccccc3)c2C#N)cc1`, the Potency entry in assay [1], in assay [2], in assay [4] and in [14] was “inactive” each time. Moreover, the Potency was 19.3 µM (active) in assay [3]; 7.7 µM (active) in [5]; 17.8 µM (active) in [9]; 2 µM (active) in assay [10]; 15.9 µM (active) in assay [11]; 4.48 µM (active) in assay [13].

As to `COC(C)OC`, the Potency result in assay [1], in assay [2], in assay [3], in assay [4], in [5] and in assay [14] was “inactive” each time. The Potency result in assay [9], in assay [10], in assay [11], in assay [12] and in assay [13] was “inactive” in each case.

On to `OCc1cc(C(O)CNCCCCCCOCCCCc2ccccc2)ccc1O` (centres undefined), for which the figures for the Potency in [1] and in [3] were 21.1 µM (active) and 23.7 µM (active), respectively. Besides, the Potency entry in assay [2], in assay [4], in assay [5], in [8], in assay [9] and in [11] was “inactive” in each case. Moreover, the max activation in [6] is 0.017%.
